From PubChem BioAssay (Tox21) come the findings set out here.

Values without a mark were called inactive. Results filed as inconclusive are left out. Calls of active or inactive are those of the source. Unless noted, calls come from the whole dose curve; as a rule, active = well fitted curve in the direction sought with a large enough effect in the repeat runs; inconclusive = weak or mixed curves; inactive = no such curve, though single readings can be large; an effect the other way counts as inactive or inconclusive.

Assay [1] is described as follows: qHTS assay for small molecule agonists of the p53 signaling pathway (AID 651631; calls by dose curve; note: nearly all actives have a fitted effect of over 15% in size). In outline:
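p53RE-bla HCT-116 cells; compounds 16 h, 37 °C; LiveBLAzer B/G FRET substrate 2 h RT; fluorescence intensity read-out, qHTS format.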

Assay [2] can be described thus: qHTS assay for small molecules that induce genotoxicity in human embryonic kidney cells expressing luciferase-tagged ATAD5 (AID 651632). Note: nearly all actives have a fitted effect of over 15% in size. In outline:
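Increased luciferase signal from ATAD5-tagged reporter cells indicates DNA-damage-driven ATAD5 induction. HEK293T cells are treated for 16 hr at 37C before detection with Amplite.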

The nature of assay [3]: qHTS assay for small molecule agonists of the p53 signaling pathway - cell viability (AID 651633; calls by dose curve;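 note: p53RE-bla HCT reporter cells with a stable beta-lactamase p53 reporter; series mostly up to about 83 µM; nearly all actives have a fitted effect of over 30% in size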). The procedure, abridged:
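p53RE-bla cells were treated with compound for 16 hours at 37 C. Cytotoxicity was then measured as CellTiter-Glo luminescence after 30 min at room temperature.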

Assay [4] in a line: qHTS assay for small molecules that induce genotoxicity in human embryonic kidney cells expressing luciferase-tagged ATAD5 - cell viability (AID 651634; calls by dose curve; note: nearly all actives have a fitted effect of over 25% in size). In outline: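 Cytotoxicity counterscreen in HEK293T cells bearing an ATAD5-luciferase reporter: live-cell protease activity measured by CellTiter-Fluor fluorescence after 15.5 hr compound exposure.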
A short description of assay [5]: qHTS assay for small molecule disruptors of the mitochondrial membrane potential - cell viability (AID 720634; calls by dose curve;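 note: human HepG2 liver cancer cells; series mostly up to about 83 µM; nearly all actives have a fitted effect of over 20% in size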). In outline:
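After overnight attachment at 37 C, HepG2 cells received compound or DMSO vehicle for 1 hr. Viability is then taken from ATP-driven luminescence following a 30 min room-temperature CellTiter-Glo step.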

Assay [6] is described as follows: qHTS assay for small molecule disruptors of the mitochondrial membrane potential (AID 720635). Note: potency is the fitted concentration of half-maximal effect. In outline: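 HepG2 cells exposed to compound 1 hr at 37C, then Mito-MPS dye 30 min. Ratio read of aggregate (540/590 nm) versus monomer (490/535 nm) fluorescence.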
A short description of assay [7]: qHTS assay to test for compound auto fluorescence at 590 nm (red) in HepG2 cells (AID 720674). In outline: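 Seeding: 2,000 HepG2 cells/well, MEM/10% FBS, overnight 37 C. Dosing: compound vs DMSO. Incubation: 1 hr, 37 C, 5% CO2. Read: fluorescence 540 ex/590 em, Rose Bengal sodium as red reference.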
Assay [8] can be described thus: qHTS assay to test for compound auto fluorescence at 535 nm (green) in HepG2 cells (AID 720675).
Assay [9] in a line: qHTS assay to test for compound auto fluorescence at 460 nm (blue) in HEK293 cells (AID 720678). The procedure, abridged: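 After cell attachment (4-5 hr, 37C), compounds were pinned onto HEK293 monolayers in 10% dialyzed FBS medium. The blue channel (405/460 nm) was read following overnight culture. Equivalency was calculated against triamterene.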
Assay [10] in a line: qHTS assay to test for compound auto fluorescence at 590 nm (red) in HEK293 cells (AID 720679). In outline: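 Plates of HEK293 cells (10% dialyzed FBS) are treated with 23 nL compound or DMSO vehicle after a 4-5 hr attachment period, incubated overnight at 37C, and read for red fluorescence at 540/590nm.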
% is set by controls: 0 for no effect and ±100 for the full control effect.

In the case of `CC(C)c1ccccc1`, the Potency result in assay [1], in assay [2], in assay [3], in assay [4], in assay [5] and in assay [6] was “inactive” each time. For the same compound, the result in assay [7], in [8], in assay [9] and in assay [10] was inactive.

`C=C(C)C(=O)OCCOP(=O)(O)O`: the Potency result in assay [1], in assay [2], in assay [3], in [4], in assay [5] and in [6] was “inactive” each time. The compound was called inactive in [7], in [8], in [9] and in [10].

Take `C1CSCCS1`: the Potency result in [1], in assay [2], in assay [3], in [4], in assay [5] and in assay [6] was “inactive” throughout. Also, the compound was called inactive in assay [7], in assay [8], in [9] and in assay [10].

`CC(C)S`: the Potency entry in assay [1], in assay [2], in assay [3], in assay [4], in assay [5] and in assay [6] was “inactive” in each case. The call in [7], in assay [8], in assay [9] and in assay [10] was inactive.

On to `CCCNC(C)C(=O)Nc1c(C)csc1C(=O)OC` (stereo not given), for which the Potency result in [1], in assay [2], in assay [3], in assay [4], in assay [5] and in assay [6] was “inactive” in each case. Besides, the fluorescence, relative to Rose Bengal in [7] is 0.288% [at 18.6 µM]. Further, the fluorescence, % of fluorescein control in assay [8] is -0.0675% [at 18.6 µM]. In addition, in assay [9], the fluorescence, % of triamterene is -0.0757% [at 18.6 µM]. Also, the fluorescence, % of fluorescent control in [10] was -0.0511% [at 18.6 µM].

Turning to `CCCCC1CCC(=O)O1` (stereo not given), the Potency result in assay [1], in assay [2], in assay [3], in assay [4], in [5] and in [6] was “inactive” each time. The result in [7], in assay [8], in assay [9] and in assay [10] was inactive.

Take `CC(C)=CCC[C@](C)(O)[C@@H]1CC=C(C)CC1`: the Potency entry in assay [1], in assay [2], in assay [3], in [4] and in assay [5] was “inactive” throughout. Besides, the Potency in [6] is 30.6 µM (active). In addition, the compound was called inactive in assay [7], in assay [8], in assay [9] and in assay [10].

`O=C1N(c2ccccc2)c2ccccc2C1(Cc1ccncc1)Cc1ccncc1`: the Potency entry in [1], in assay [2], in assay [3], in assay [4], in [5] and in assay [6] was “inactive” each time. Also, the compound was classed as inactive in assay [7], in assay [8], in [9] and in [10].

Regarding `OCc1c2ccccc2cc2ccccc12`, the Potency entry in assay [1], in assay [2], in assay [3], in assay [4] and in [5] was “inactive” each time. The Potency in [6] was 30.7 µM (active). Moreover, the compound was called inactive in [7], in assay [8], in [9] and in [10].

Turning to `Cc1ccc(C=O)s1`, the Potency entry in assay [1], in assay [2], in assay [3], in assay [4], in assay [5] and in assay [6] was “inactive” in each case. The result in assay [7], in assay [8], in [9] and in assay [10] was inactive.

For `CCOC(=O)C(Br)c1ccccc1` (stereo not given), the Potency entry in assay [1], in assay [2], in assay [3], in [4], in assay [5] and in assay [6] was “inactive” throughout. In addition, the compound was classed as inactive in [7], in assay [8], in [9] and in assay [10].

In the case of `O=C(O)c1cccc(Cl)c1Cl`, the Potency entry in assay [1], in assay [2], in [3], in [4], in assay [5] and in [6] was “inactive” each time. Also, the result in assay [7], in [8], in assay [9] and in assay [10] was inactive.

On to `CC(C)C1=CC2=CC[C@@H]3[C@](C)(CCC[C@@]3(C)C(=O)O)[C@H]2CC1`, for which the Potency entry in [1], in assay [2], in [3], in assay [4], in assay [5] and in assay [6] was “inactive” throughout. Further, the call in assay [7], in assay [8], in [9] and in assay [10] was inactive.

In the case of `CCCc1c2oc(C(=O)O)cc(=O)c2cc2c(=O)cc(C(=O)O)n(CC)c12`, the Potency result in assay [1], in [2], in assay [3], in assay [4], in assay [5] and in assay [6] was “inactive” throughout. In addition, the compound was classed as inactive in [7], in assay [8], in assay [9] and in [10].

As for `CC1(C)O[C@@H]2C[C@H]3[C@@H]4CCC5=CC(=O)CC[C@]5(C)[C@@]4(F)[C@@H](O)C[C@]3(C)[C@]2(C(=O)CCl)O1`, the Potency result in [1], in assay [2], in [3], in assay [4] and in assay [5] was “inactive” in each case. The Potency in assay [6] is 8.04 µM (active). In addition, in assay [7], the fluorescence, relative to Rose Bengal was -0.0973% [at 18.6 µM]. Moreover, in [8], the fluorescence, % of fluorescein control was -0.093% [at 18.6 µM]. The fluorescence, % of triamterene in assay [9] is -0.0183% [at 18.6 µM]. The fluorescence, % of fluorescent control in assay [10] was -0.0534% [at 18.6 µM].

`CCOC(=O)c1ccccc1O`: the Potency entry in assay [1], in assay [2], in assay [3], in [4], in assay [5] and in assay [6] was “inactive” in each case. Further, the call in assay [7], in assay [8], in assay [9] and in assay [10] was inactive.

With `CCCCCCCCCC/C=C/C#N`, the Potency entry in assay [1], in [2], in [3], in assay [4], in [5] and in [6] was “inactive” throughout. The result in [7], in assay [8], in [9] and in [10] was inactive.

As for `CCCC1CCC(=O)O1` (stereo not given), the Potency result in [1], in assay [2], in assay [3], in [4], in assay [5] and in assay [6] was “inactive” throughout. Also, the outcome in assay [7], in assay [8], in assay [9] and in [10] was inactive.

As for `CC(C)(C)c1cccc(O)c1`, the Potency entry in [1], in assay [2], in [3], in [4] and in assay [5] was “inactive” throughout. Further, the Potency in assay [6] was 48.6 µM (active). Also, the result in assay [7], in assay [8], in [9] and in assay [10] was inactive.

With `CC(=O)OC(C)OC(C)=O`, the Potency result in assay [1], in assay [2], in [3], in [4], in [5] and in [6] was “inactive” throughout. For the same compound, the compound was classed as inactive in [7], in assay [8], in [9] and in assay [10].

On to `CCN(O)CC`, for which the Potency result in [1], in assay [2], in assay [3], in [4], in assay [5] and in [6] was “inactive” each time. The call in assay [7], in [8], in assay [9] and in assay [10] was inactive.

On to `CN(CC1(C)CCCO1)S(=O)(=O)c1ccc(Cl)c(S(N)(=O)=O)c1` (stereo not given), for which the Potency result in assay [1], in [2], in [3], in assay [4], in [5] and in [6] was “inactive” in each case. Further, the call in assay [7], in [8], in assay [9] and in [10] was inactive.

In the case of `CCCCNC(=S)NCCCC`, the Potency result in [1], in assay [2], in assay [3], in assay [4], in assay [5] and in assay [6] was “inactive” in each case. Besides, the result in assay [7], in assay [8], in assay [9] and in assay [10] was inactive.
